Source: PubChem BioAssay (NCI)
The panel holds about 79,000 compounds, 15% with a hit somewhere; the sample as a whole holds those more often. Values without a mark were called inactive. Activity calls are given as the source filed them. No stated cut-off is given here; in the data, active means growth inhibition above about 70%; inactive means the rest.

test: NCI Yeast Anticancer Drug Screen. Data for the rad50 strain (AID 155);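 further: 0% = growth of vehicle-only cultures of the same strain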; conditions: S. cerevisiae rad50 strain growth inhibition; at 5.0 µM (retest, dose inferred, filed as 0.5); active compounds read high
Outline: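 Genetically altered yeast (DNA repair pathway); compound treatment; growth inhibition vs vehicle ctrl.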

Row | SMILES | growth inhibition
1 | CCCNC(=O)OCc1ccc(NCCN(CC)CC)c2c(=O)c3ccccc3sc12 | 10%
2 | COc1cc(C(c2cc3c(cc2O)OCO3)N2CCCCC2)cc(OC)c1OC (centres undefined) | -4%
3 | Cc1cc2c(cc1Cl)Sc1nnc(C)n1S2(=O)=O | 18%
4 | O=C(Oc1cccc2cccnc12)c1ccccc1 | 4%
5 | CCCCCCN(CCCCCC)CCC(=O)c1ccc2cc(Br)c3ccccc3c2c1 | 26%
6 | Cc1c2cc(Cl)ccc2cc2c1ccc1ccccc12 | 12%
7 | O=C1OC(CCCl)(c2ccccc2)CC1CN1CCOCC1 (centres undefined) | 10%
8 | CCOC(=N)CCCSSc1ccc(N=[N+]=[N-])cc1 | 15%
9 | Cc1[nH]c2ccccc2c1/C=C1\C(=O)C2CCC1C2 (centres undefined) | -7%
10 | O=C(O)c1ccc2c3c(ncnc13)-c1ccccc1C2=O | 22%
11 | CCNCCNc1cc(O)c2c(c1O)C(=O)c1ccccc1C2=O | 73% (active)
12 | Nc1nc(N)c2nc(CNc3ccc(C(=O)NC(CCC(=O)O)C(=O)O)cc3)cnc2n1 (centres undefined) | -4%
13 | COc1ccccc1OC(=O)Oc1ccccc1OC | -1%
14 | NNC(=O)c1c(SCc2ccccc2)nc2c3ccccc3ccn12 | 40%
15 | N#CC1Oc2ccccc2N1C(=O)c1ccccc1 (centres undefined) | 2%
16 | O=C1C2=Cc3ccccc3CCN2c2ccccc21 | 4%
17 | Cc1cc([N+](=O)[O-])cc(Cl)c1O | -21%
18 | Cc1c(Cl)cccc1N=NC(=O)NNc1cccc(Cl)c1C | 1%
19 | CCC[CH2][Sn]1([CH2]CCC)[O]C(=O)CN=Cc2c(ccc3ccccc23)[O]1 | 47%
